Several values for one entry are separate records, joined by “and”; a condition that tells them apart may be missing. Identical values can stand only once. Results filed as inconclusive are left out. The source holds several records for some structures; these can differ, active in one and inactive in another. Activity calls are given as the source filed them. Rule for the calls, unless noted: active = hit-call score of the fitted dose curve at least 0.9, where 1 is the maximum; inconclusive = response in the unintended direction; inactive = score below 0.9.
Legend:
[1] = TOX21_p53_BLA_p2_viability: Viability Assessment in the Tox21 HCT-116 p53 Agonism Beta-lactamase Assay, Phase 2 (AID 2283591);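 note: compound exposure lasted 16 h at 37 °C; actives lower the ATP signal meaning cytotoxicity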
How it was run: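 HCT116 p53-bla cells, 4000/well, dosed after 5 h plating (217-fold dilution of DMSO stocks) and incubated 16 h at 37C. Viability taken as cellular ATP by CellTiter-Glo luminescence after 30 min RT; signal loss marks cytotoxicity.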

[2] = biological target: Cellular tumor antigen p53 (Homo sapiens) (UniProt P04637); test: TOX21_p53_BLA_p2_ratio: Tox21 HCT-116 p53 Agonism Beta-lactamase Assay, Ratio, Phase 2 (AID 2283592)
Chain of Cellular tumor antigen p53 (Homo sapiens) (P04637 whole entry, looked up): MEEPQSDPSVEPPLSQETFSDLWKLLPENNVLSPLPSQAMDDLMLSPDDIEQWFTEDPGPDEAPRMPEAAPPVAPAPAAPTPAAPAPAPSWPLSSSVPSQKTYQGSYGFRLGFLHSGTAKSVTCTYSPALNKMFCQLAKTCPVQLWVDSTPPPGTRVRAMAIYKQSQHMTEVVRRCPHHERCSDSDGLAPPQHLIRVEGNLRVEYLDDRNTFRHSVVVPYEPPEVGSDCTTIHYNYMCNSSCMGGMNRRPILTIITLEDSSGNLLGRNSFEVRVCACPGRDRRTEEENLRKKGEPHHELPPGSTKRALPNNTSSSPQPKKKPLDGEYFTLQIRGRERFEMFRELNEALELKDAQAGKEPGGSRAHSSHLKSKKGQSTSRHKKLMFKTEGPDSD
How it was run: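 Read-out is the blue/green (460/530 nm, 405 nm excitation) ratio after 2 h CCF4-AM loading, fitted as gain versus DMSO. Compounds, pinned at 217-fold dilution from DMSO stocks, stayed 16 h on HCT-116 beta-lactamase reporter cells seeded 5 h earlier.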

[3] = biological target: Cellular tumor antigen p53 (Homo sapiens) (UniProt P04637); test: TOX21_p53_BLA_p3_ratio: Tox21 HCT-116 p53 Agonism Beta-lactamase Assay, Ratio, Phase 3 (AID 2283596)
How it was run: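 Cells were seeded at 4000/well, rested 5 h at 37C, then dosed with DMSO compound solutions (217-fold dilution) for 16 h. CCF4-AM substrate was loaded for 2 h at room temperature, and the 460/530 nm emission ratio was fitted for gain of signal versus DMSO.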

[4] = TOX21_p53_BLA_p4_viability: Viability Assessment in the Tox21 HCT-116 p53 Agonism Beta-lactamase Assay, Phase 4 (AID 2283597);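 note: hits lower the luminescence signal meaning cytotoxicity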
How it was run: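 Cytotoxicity as reduced cellular ATP (CellTiter-Glo luminescence, 30 min room temperature), measured in the same wells following the CCF4 FRET p53 reading. Human HCT-116 cells received compounds in DMSO (217-fold dilution) for 16 h.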

[5] = biological target: Cellular tumor antigen p53 (Homo sapiens) (UniProt P04637); test: TOX21_p53_BLA_p5_ratio: Tox21 HCT-116 p53 Agonism Beta-lactamase Assay, Ratio, Phase 5 (AID 2283599)
How it was run: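 HCT-116 p53-bla cells (4000/well) plated 5 h, dosed with compound (217-fold DMSO dilution) for 16 h at 37 C; CCF4-AM substrate 2 h at room temperature. Activity is the 460/530 nm emission ratio (405 nm excitation), fitted in gain-of-signal direction versus DMSO.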

[6] = TOX21_p53_BLA_p5_viability: Viability Assessment in the Tox21 HCT-116 p53 Agonism Beta-lactamase Assay, Phase 5 (AID 2283600)
How it was run: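 Viability came from CellTiter-Glo ATP luminescence, read after 30 min at room temperature. Before this, HCT-116 p53-bla cells (4000/well) had 16 hours of compound exposure at 37C, with DMSO stocks diluted 217-fold on transfer.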

[7] = TOX21_p53_BLA_p3_viability: Viability Assessment in the Tox21 HCT-116 p53 Agonism Beta-lactamase Assay, Phase 3 (AID 2283593);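 note: cells exposed to compound for 16 h before reading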
How it was run: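 HCT116 cells, 4000/well, dosed 5 h after plating by pin transfer (217-fold dilution from DMSO stock) and incubated 16 h at 37C, 5% CO2. Viability read as ATP luminescence with CellTiter-Glo after 30 min at room temperature.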

[8] = biological target: Cellular tumor antigen p53 (Homo sapiens) (UniProt P04637); test: TOX21_p53_BLA_p4_ratio: Tox21 HCT-116 p53 Agonism Beta-lactamase Assay, Ratio, Phase 4 (AID 2283601)
How it was run: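 HCT-116 p53 beta-lactamase reporter cells (4000/well) preincubated 5 h, then compound (217-fold dilution of DMSO stock) for 16 h at 37C. CCF4-AM substrate added 2 h at room temperature; 460/530 nm emission ratio fitted upward versus DMSO.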

[9] = CCTE_Harrill_HTTr_Viability_MCF7: CCTE's 6-hour Cell Viability Assessment for the High-Throughput Transcriptomics (HTTr) Platform, in MCF-7 cells cultured in DMEM + 10% fetal bovine serum, Harrill Lab (AID 2284010; active = hit-call score of the fitted dose curve at least 0.9, where 1 is the maximum; inactive = score below 0.9)
How it was run: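 PI exclusion, high-content imaging; 8-pt dilution series, 6 h exposure; bidirectional fit vs DMSO (neg. ctrl/baseline); gain of signal = loss of membrane integrity.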

[10] = CCTE_Harrill_HTTr_Apoptosis_MCF7: CCTE's 6-hour Apoptosis Assessment for the High-Throughput Transcriptomics (HTTr) Platform, in MCF-7 cells cultured in DMEM + 10% fetal bovine serum, Harrill Lab (AID 2284011; active = hit-call score of the fitted dose curve at least 0.9, where 1 is the maximum; inactive = score below 0.9)
How it was run: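 High-content imaging of CellEvent Caspase 3/7 Green signal follows a six-hour exposure, with eight concentrations per chemical. MCF-7 cells grown in DMEM plus 10% fetal bovine serum; activity fitted in both directions against DMSO.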

Measured: AC50

CC(=O)O[C@H]1C[C@@]2(C)[C@@H](C[C@@H](O)[C@H]3[C@@]4(C)CC[C@@H](O)[C@@H](C)[C@@H]4CC[C@@]32C)/C1=C(\CCC=C(C)C)C(=O)O
inactive: [1] | [2] | [3] | [4] | [5] | [6]

CCOc1ccc(O)cc1
inactive: [1] | [2] | [3]

CN(C)CCOC(c1ccc(Cl)cc1)c1ccccn1 (stereo not drawn)
inactive: [1] | [2] | [3] | [4]

NCc1ccccc1CC(=O)N[C@@H]1C(=O)N2C(C(=O)O)=C(CSc3nnnn3CC(=O)O)CS[C@H]12
inactive: [1] | [2] | [3] | [4] | [5] | [6]

CC(=O)OCC(=O)[C@@]12OC3(CCCC3)O[C@@H]1C[C@H]1[C@@H]3CCC4=CC(=O)C=C[C@]4(C)[C@@]3(F)[C@@H](O)C[C@@]12C
inactive: [1] | [2] | [7] | [8]

O=C(O)CCC(=O)c1ccc(-c2ccccc2)cc1
inactive: [1] | [2] | [3] | [4] | [5] | [6]

c1ccc2cc(C3=NCCN3)ccc2c1
inactive: [1] | [2] | [3] | [4] | [5]

CC(CNC(=O)c1cccnc1)NC(=O)c1cccnc1 (stereo not drawn)
inactive: [1] | [2] | [3]

CCC(=O)O[C@]1(C(=O)CCl)[C@@H](C)C[C@H]2[C@@H]3CCC4=CC(=O)C=C[C@]4(C)[C@@]3(F)[C@@H](O)C[C@@]21C
inactive: [1] | [2] | [7] | [8]

ClC(Cl)(Cl)c1ccc(C(Cl)(Cl)Cl)cc1
inactive: [1] | [2] | [3] | [4] | [5] | [6]

NC(=O)[C@H]1O[C@@H](O)[C@H](O)[C@@H](O)[C@@H]1O
inactive: [1] | [2] | [3] | [4] | [5] | [6]

N#Cc1ccc2c(c1)N(CCCN1CCC(O)CC1)c1ccccc1S2
active: [2] 40.4 µM | [5] 35.4 µM | [8] 25.1 µM
inactive: [1] | [3] | [4] | [6]

CO/N=C(\C(=O)N[C@@H]1C(=O)N2C(C(=O)[O-])=C(C[n+]3ccc(N)n3CCO)CS[C@H]12)c1csc(N)n1
inactive: [1] | [2] | [3] | [4] | [5] | [6]

CCN(CC)CCOc1ccc2nc(N(C)C)sc2c1
inactive: [1] | [2] | [3] | [4] | [5] | [6]

COC(=O)CC#N
inactive: [1] | [2] | [7] | [8]

Cc1nc2n(c(=O)c1CCN1CCC(c3noc4cc(F)ccc34)CC1)CCCC2
inactive: [1] | [2] | [3] | [4]

OCC=CCO
inactive: [1] | [2] | [3] | [4] | [5]

CN=C(N)NC(=O)Nc1c(C)cccc1C
inactive: [1] | [2] | [3] | [4]

Clc1nnc(Cl)c2ccccc12
inactive: [1] | [2] | [3] | [4] | [5] | [6]

CC(=O)OCC(=O)[C@@]1(O)[C@H](OC(C)=O)C[C@H]2[C@@H]3CCC4=CC(=O)C=C[C@]4(C)[C@@]3(F)[C@@H](O)C[C@@]21C
inactive: [1] | [2] | [3] | [4]

CC(=O)Oc1cccc(O)c1
inactive: [1] | [2] | [3] | [4] | [5] | [6]

O=Cc1ccc(Cl)c(Cl)c1
inactive: [1] | [2] | [3] | [4]

CC1(C)CC(OC(=O)CCCCCCCCC(=O)OC2CC(C)(C)NC(C)(C)C2)CC(C)(C)N1
inactive: [1] | [2] | [3] | [4]

CC(C)(C)C1(CCc2ccc(Cl)cc2)CO1 (stereo not drawn)
inactive: [1] | [2] | [3] | [4] | [5] | [6]

CC(C)SCc1ccco1
inactive: [1] | [2] | [3] | [4] | [5]

OCCCCCCO
inactive: [1] | [2] | [3] | [4] | [5] | [6]

O=C(O)[C@@H]1C[C@H](CP(=O)(O)O)CCN1
inactive: [1] | [2] | [3] | [4] | [5]

CCCCOC(=O)CC
inactive: [1] | [2] | [3] | [4] | [5] | [6]

CCC(=O)OC/C=C/c1ccccc1
inactive: [1] | [2] | [3] | [4] | [5]

CCOc1ccc2nc(N)sc2c1
inactive: [1] | [2] | [3] | [4] | [5] | [6]

C#C[C@]1(OC(C)=O)CC[C@H]2[C@@H]3CCC4=C[C@@H](OC(C)=O)CC[C@@H]4[C@H]3CC[C@@]21C
active: [1] 36.9 µM and 34.4 µM | [5] 43 µM | [6] 36.7 µM
inactive: [2] | [3] | [4] | [5] | [6] | [8] | [9] | [10]
